Data from the supplement of paper PMC3484114.
± gives the standard deviation.

System: OVCAR-3-derived ovarian cancer stem-like cells (spheroids)
Experiment: cell growth relative to untreated control; higher = more growth (less inhibition)
Conditions: 2.29 µM; 96 h
How it was run: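 Percent growth was calculated against untreated wells once blanks were subtracted and Grubbs outliers removed. The cells were OVCAR-3 spheroid-derived stem-like cells, trypsinized and plated at 50,000 cells/mL in stem cell medium on ultra-low attachment 96-well plates for a 24 h preincubation. They were then exposed to compounds at 2.29 uM for 96 h at 37°C, 5% CO2, in 4 replicate wells, and viability was measured by TOX8 resazurin fluorescence (ex 560/em 590 nm) after 4 h.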

| Structure (SMILES) | cell growth |
| --- | --- |
| COc1ccc(-c2cc(=O)c3c(O)cc(O)cc3o2)cc1OC | 4.9 ± 3.4% |
| CCS(=O)(=O)Nc1ccc(Nc2c3ccccc3nc3ccccc23)c(OC)c1 | 32.5 ± 9% |
| OC[C@H]1O[C@@H](n2cnc3cncnc32)[C@H](O)[C@@H]1O | 10.4 ± 3.1% |
| Cc1c2ccc3ccccc3c2c[n+]2ccccc12 | 88.9 ± 14% |
| Cc1cc(Cl)ccc1N1C(=O)C(=O)C(c2nc3ccccc3o2)C(=O)C1=O | 134 ± 53% |
| O=c1oc2cc(O)ccc2c2oc3cc(O)ccc3c12 | 124 ± 31% |
| C=CC(=O)N1C/C(=C\c2ccc(Cl)cc2)C(=O)/C(=C/c2ccc(Cl)cc2)C1 | 59.7 ± 22% |
| CC(=O)/C(=C\c1cccc([N+](=O)[O-])c1)C(=O)Nc1ccccc1C | 81.8 ± 22% |
| CN(C)c1ccc(/C=C/C(=O)c2ccccc2)cc1Br | 114 ± 9.2% |
| O=C(CC(=O)C(F)(F)F)c1csc2ccccc12 | 93.5 ± 13% |
| Nc1nc(-c2cccs2)cs1 | 57.1 ± 11% |
| COC(C(=O)C(O)C(C)O)C1Cc2cc3cc(OC4CC(OC5CC(O)C(O)C(C)O5)C(O)C(C)O4)c(C)c(O)c3c(O)c2C(=O)C1OC1CC(OC2CC(OC3CC(O)C(OC)C(C)O3)C(O)C(C)O2)C(O)C(C)O1 (centres undefined) | 54.3 ± 53% |
| COc1cc2oc3cc(=O)cc4oc(-c5ccccc5)cc(c2c2c1CCC(c1ccccc1)O2)c43 (centres undefined) | 150 ± 80% |
| COc1ccc(C2=Nc3ccccc3SC(C)C2)cc1 (centres undefined) | 91.1 ± 17% |
| CN(C)CCN1C(=O)c2cccc3cc(N)cc(c23)C1=O | 60.2 ± 11% |
| CC(/C=C/C(O)=C1/C(=O)CNC1=O)=C\[C@@H](C)[C@H]1O[C@]2(C)O[C@@H](C(=O)[C@@H]3O[C@@]32C)[C@@H]1C | 60.3 ± 14% |
| CCCCCCCCCCCCCCCCCCOP(=O)([O-])OCC[N+](C)(C)C | 51.1 ± 16% |
| Cc1ccc(NC(=O)c2cccc([N+](=O)[O-])c2O)c([N+](=O)[O-])c1 | 86.3 ± 17% |
| CCN1CCC(O)(/C=C/c2ccc(C)cc2)C(C(=O)/C=C/c2ccc(C)cc2)C1 (centres undefined) | 98.5 ± 13% |
| CC1CCCC(C(=O)/C(=C/c2cccc(Cl)c2)C(=O)C(=O)O)C1 (centres undefined) | 93.9 ± 27% |

| Structure (SMILES) | cell growth |
| --- | --- |
| Nc1nc(SCc2ccccc2Cl)c2[nH]cnc2n1 | 106 ± 13% |
| C=C1C(=O)OC2CC1C(OC(C)=O)C/C(C)=C/CC/C(C)=C\CCC2(C)O (centres undefined) | 48.5 ± 5.5% |
| N#CC(=C1C=CC(=NO)C=C1)c1ccc(Cl)cc1 | 91.1 ± 17% |
| COc1ccc(CCN(C)CCCC(C#N)(c2ccc(OC)c(OC)c2)C(C)C)cc1OC (centres undefined) | 115 ± 16% |
| Cc1nc(Cl)c(C)c(Cl)n1 | 88.2 ± 11% |
| O=c1oc2ccccc2cc1-c1ccc([N+](=O)[O-])cc1 | 38.6 ± 7.1% |
| Cc1c2cc[n+](CCN3CCCCC3)cc2c(C)c2c1[nH]c1ccc(O)cc12 | 146 ± 52% |
| COc1c(O[C@@H]2O[C@H](CO)[C@@H](O)[C@H](O)[C@H]2O)cc2c(c1OC)-c1ccc(OC)c(=O)cc1[C@@H](NC(C)=O)CC2 | 119 ± 20% |
| CC(=O)NC1C(OCc2ccccc2)OC(CO)C(O)C1OC(C)C(=O)NC(C(=O)NC(CCC(=O)NCCCCNc1c2ccccc2nc2cccc([N+](=O)[O-])c12)C(N)=O)C(C)C (centres undefined) | 105 ± 21% |
| COc1ccc(OC)c(-c2cc(=O)c3c(OC)c(OC)c(OC)c(OC)c3o2)c1 | 128 ± 50% |
| CCOC(=O)Nc1nc2ccc(Cn3cccc3)cc2[nH]1 | 127 ± 20% |
| Oc1cc2c3c(c1)c1cc4c(cc1c[n+]3CC2)OCO4 | 97.7 ± 13% |
| CO[C@@H]1C[C@](C)(O)Cc2cc3c(c(O)c21)C(=O)c1c(O)cc2c(c1C3=O)O[C@@H]1O[C@@]2(C)[C@H](O)[C@@H](N(C)C)[C@@H]1O | 37.7 ± 42% |
| CCN(CC)CCOc1ccccc1/C=C/c1noc2ccccc12 | 79.3 ± 18% |
| Cc1cc(C)c(NC(=O)/C=C/c2ccccc2)c(C)c1 | 89.7 ± 13% |
| C=C1CC[C@@H]2[C@](C)(CO)[C@H](O)CC[C@@]2(C)[C@@H]1C/C=C1/C(=O)OC[C@H]1O | 119 ± 38% |
| CCOC(=O)NC(Nc1ccc(F)cc1)(C(=O)OCC)C(F)(F)F (centres undefined) | 199 ± 130% |
| Nc1nc(N)c(N=Nc2ccccc2)c(=O)[nH]1 | 84.4 ± 21% |
| O=S(=O)(c1cccc(N=C=S)c1)c1cccc(N=C=S)c1 | 111 ± 11% |
